About 960 (1.5%) of roughly 66,000 compounds showed an effect of 50% or more. What follows is part of a selection rich in strong results, with near analogues and random picks from the rest.
Tested on: Trypanosoma brucei
Test: Trypanosoma brucei 72 hour study
Format: functional, organism-based
Set-up: scale not given: in the data most compounds retested in dose-response had high values

| Compound | Percent Effect (30 µM, 30.03 µM) | Percent Effect (30.3 µM, […]) |
| --- | --- | --- |
| COCCN1C[C@H](OCc2csc(C)n2)[C@H]2COC[C@H]21.O=C(O)C(F)(F)F.O=C(O)C(F)(F)F | -14.33% |  |
| Nc1cc(C(=O)N2CCC(Oc3cccc(C(F)(F)F)c3)CC2)ccn1 |  | 19.92% |
| COCCOc1ccccc1CNCC1COC2(CCCC2)O1 (stereo not drawn) | 102% |  |
| Cc1cnn(CCC(=O)N2CCN(C(=O)C(C)C)[C@@H]3CS(=O)(=O)C[C@@H]32)c1 | 31% |  |
| COCCNc1cc(C2CCCNC2)ccn1.Cl (stereo not drawn) |  | 9.179% |
| Cc1nnc2ccc(N3CCC(C(=O)Nc4nccs4)CC3)nn12 | 0.472% |  |
| CC(C)N1CCC(c2n[nH]cc2-c2ccnc(N)c2)C1 (stereo not drawn) |  | 2.3% |
| COc1cccc(Nc2nc(C3CCNCC3)c3ccccn23)c1.Cl |  | 24.37% |
| Cc1noc(C)c1C(=O)N1CC[C@]2(C[C@@H](OCc3cccnc3)CO2)C1.O=C(O)C(F)(F)F |  | -230.9% |
| Cc1ccc(CN2CCCC3(CCN(S(C)(=O)=O)C3)C2)o1.O=C(O)C(F)(F)F (stereo not drawn) | 16.24% |  |
| Cc1cccc(CN2Cc3ncn(C)c3C(COCC(=O)N(C)C)C2)n1.O=C(O)C(F)(F)F.O=C(O)C(F)(F)F.O=C(O)C(F)(F)F (stereo not drawn) |  | -54.51% |
| O=C(Nc1ccccc1)N1C(CN2CCOCC2)[C@]2(O)CC[C@H]1CC2 (stereo partly drawn) |  | 6.609% |
| Cc1ccc(OCc2nnc(SCC3CCCN(C)C3)o2)cc1 (stereo not drawn) |  | -4.572% |
| O=C(c1cc(Cl)c[nH]1)N1CCCC(c2cc(C(F)(F)F)[nH]n2)C1 (stereo not drawn) |  | 80.28% |
| Cc1nc(-c2ccccc2)sc1C(=O)N(C1CC1)C1CC(=O)NC1=O (stereo not drawn) | 37.33% |  |
| CN1CC(=O)N(c2cccnc2)CC12CCN(C(=O)c1cccn1C)C2.O=C(O)C(F)(F)F.O=C(O)C(F)(F)F (stereo not drawn) |  | -4.553% |
| CN(C)C(=O)c1cccc(NC(=O)N(CCO)Cc2ccsc2)c1 | -3.434% |  |
| O=C(NCC1CCCN(Cc2cccc3nonc23)C1)c1ccc[nH]1 (stereo not drawn) | -46.2% |  |
| CCOC(=O)C1CCCCN1Cc1c[nH]nc1-c1cc2ccccc2o1 (stereo not drawn) |  | 58.53% |
| CC(=O)N1CCN(C(=O)c2cnc(OC(C)C)c(Cl)c2)CC1 |  | -3.997% |
| Cc1ccccc1-c1cc(NC(=O)NC2CCC(O)CC2)n(CCO)n1 (stereo not drawn) |  | -152.8% |
| O=C(Nc1cccnc1)[C@H]1C[C@@H]2CN(Cc3ccc(F)cc3)C[C@H]1O2 |  | -89.84% |
| Cc1cccc(C2(O)CCN(Cc3ccccc3N3CCCC3)CC2)c1 |  | 93.6% |
| Cc1nn(C)c(C)c1-c1cc(-c2cnn(C)c2C2CC2)c(C#N)c(N)n1 |  | 20.75% |

| Compound | Percent Effect (30 µM, 30.03 µM) | Percent Effect (30.3 µM, […]) |
| --- | --- | --- |
| Cc1ccc(CNCc2c[nH]nc2C(C)(C)C)c(OC2CCOC2)c1 (stereo not drawn) | -38.61% |  |
| COCCN1C2(CCN(Cc3nccs3)C2)c2ccccc2S1(=O)=O.O=C(O)C(F)(F)F (stereo not drawn) |  | -203.3% |
| CC[C@@H]1N(Cc2ccc(F)cc2)CCC[C@]12CCC(=O)N2CCOC.O=C(O)C(F)(F)F |  | -80.81% |
| Cc1nnc(N2CC[C@@H](OCC3CC3)[C@@H](Cc3ccccc3)C2)s1.O=C(O)C(F)(F)F |  | 100.5% |
| CC1=N[C@@]2(CC[C@@H]3CN(Cc4ccccc4C)C[C@@H]32)C(=O)N1CC1CC1.O=C(O)C(F)(F)F |  | -63.56% |
| O=C1OCCN1CCCN1CCCC1c1ccc(O)cc1 (stereo not drawn) |  | -41.53% |
| O=C(Cc1cccnc1)NC1COc2ccccc2C1=O (stereo not drawn) |  | -65.37% |
| Cc1nc(CN2CCCC(N(C)CCCc3ccccc3)C2)no1 (stereo not drawn) |  | -9.572% |
| CCCN(C(=O)c1cnccn1)c1nc2c(s1)CCc1c-2cnn1C |  | 47.96% |
| Cc1n[nH]cc1CNC1(Cc2ccc(Br)cc2)CCCCC1 |  | 80.83% |
| Cc1ccc(NC(=O)c2cc(S(=O)(=O)N3CCCCC3)c[nH]2)cc1F | -33.42% |  |
| Cl.c1ccc(-c2ccc(C3CNCCO3)nc2)cc1 (stereo not drawn) | -8.657% |  |
| Cc1ccc(Cl)c(CN2CCC(c3nccn3C(C)C)CC2)c1F | 104.1% |  |
| CCOc1cc(CNC(=O)c2cnn(CC)c2C(F)(F)F)ccn1 | 1.219% |  |
| CCN1CCC2(C1)CN(S(=O)(=O)c1cn(C)cn1)C2.O=C(O)C(F)(F)F.O=C(O)C(F)(F)F |  | -6.671% |
| NC(=O)NC(=O)CCN(Cc1ccccc1)CC1CCOCC1 | -38.3% |  |
| CN1CC[C@]2(CN(CC3CCOCC3)C[C@H]2c2ccccc2)C1=O.O=C(O)C(F)(F)F |  | -1.885% |
| CSc1ccc(CN2CCCC3(CNC(=O)c4ccccc4O3)C2)cc1 (stereo not drawn) |  | 60.61% |
| CC(=O)N1CCC(c2c(CN(C)C)cnc3cc(C)nn23)CC1 |  | -17.17% |
| Cc1ccccc1-n1ncc(C(C)N)c1C (stereo not drawn) |  | -16.93% |
| CC(C)(C)c1nc(CC(=O)NC2CCN(C3CC3)C2)cs1 (stereo not drawn) |  | 99.7% |
| O=C(O)CC(O)(CC(=O)O)C(=O)O.OCCN(Cc1ccncc1)CC1(c2ccc(Cl)cc2)CCCC1 |  | 12.41% |
| Cn1nc(C(=O)N2CCOCC2)c2c1CN(CC1CC1)C2.O=C(O)C(F)(F)F.O=C(O)C(F)(F)F |  | -90.45% |
| CCOCc1cc(CN2CCn3c(CO)nnc3C2)ccc1OC.O=C(O)CC(O)(CC(=O)O)C(=O)O |  | -50.73% |

Source: ChEMBL document CHEMBL3988442, “University of Dundee, Small-Polar-MMV Screening Library” (2021)
